Assay results taken from the supplement of paper PMC8728848.
Many of the other results were omitted from the sample, so the strongest signals are more common in it than they were.

Key:
Test in all cases: glycan array binding signal (z-score within array); higher = stronger binding
Conditions in all cases: glycan notation: IUPAC condensed, linker removed
[1] = system: GlcNAc(b1-3)Gal(b1-4)GlcNAc
Procedure, shortened: (§1)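 Negative Z-scores can be read as non-binding. The Z-score is calculated within each array and then averaged across arrays of one protein sequence at different concentrations or buffers and across linkers. Arrays, 3228 in all, were curated from the Consortium for Functional Glycomics database and kept only where the protein sequence was available.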

Kdn(a2-3)Gal(b1-3)GlcNAc = system: Kdn(a2-3)Gal(b1-3)GlcNAc
Procedure, shortened: as §1

[2] = system: Man(a1-2)Man(a1-2)Man(a1-3)Man
Procedure, shortened: as §1

[3] = system: Man(a1-2)Man(a1-3)[Man(a1-2)Man(a1-6)]Man
Procedure, shortened: as §1

[4] = system: Man(a1-2)Man(a1-2)Man(a1-6)[Man(a1-3)]Man
Procedure, shortened: as §1

Man(a1-2)Man(a1-3)Man = system: Man(a1-2)Man(a1-3)Man
Procedure, shortened: as §1

[5] = system: Man(a1-2)Man(a1-3)[Man(a1-2)Man(a1-6)]Man(a1-6)[Man(a1-2)Man(a1-2)Man(a1-3)]Man(b1-4)GlcNAc(b1-4)GlcNAc
Procedure, shortened: as §1

[6] = system: Man(a1-2)Man(a1-3)[Man(a1-2)Man(a1-6)]Man(a1-6)[Man(a1-2)Man(a1-2)Man(a1-3)]Man
Procedure, shortened: as §1

[7] = system: Man(a1-2)Man(a1-3)[Man(a1-6)]Man(a1-6)[Man(a1-2)Man(a1-3)]Man(b1-4)GlcNAc(b1-4)GlcNAc
Procedure, shortened: as §1

[8] = system: Man(a1-2)Man(a1-6)[Man(a1-3)]Man(a1-6)[Man(a1-2)Man(a1-2)Man(a1-3)]Man(b1-4)GlcNAc(b1-4)GlcNAc
Procedure, shortened: as §1

[9] = system: Man(a1-2)Man(a1-6)[Man(a1-3)]Man(a1-6)[Man(a1-2)Man(a1-2)Man(a1-3)]Man
Procedure, shortened: as §1

[10] = system: GlcNAc(b1-3)[GlcNAc(b1-6)]Gal(b1-4)GlcNAc
Procedure, shortened: as §1

GlcNAc(b1-3)Gal(b1-4)Glc = system: GlcNAc(b1-3)Gal(b1-4)Glc
Procedure, shortened: as §1

GlcNAc(b1-3)GalNAc = system: GlcNAc(b1-3)GalNAc
Procedure, shortened: as §1

GlcNAc(b1-6)GalNAc = system: GlcNAc(b1-6)GalNAc
Procedure, shortened: as §1

[11] = system: GlcNAc(b1-3)[GlcNAc(b1-6)]GalNAc
Procedure, shortened: as §1

[12] = system: GlcNAc(b1-4)GlcNAc(b1-4)GlcNAc(b1-4)GlcNAc(b1-4)GlcNAc
Procedure, shortened: as §1

Kdn(a2-3)Gal(b1-4)GlcNAc = system: Kdn(a2-3)Gal(b1-4)GlcNAc
Procedure, shortened: as §1

[13] = system: GlcNAc(b1-4)Gal(b1-4)GlcNAc
Procedure, shortened: as §1

GlcNAc(b1-4)GlcNAc = system: GlcNAc(b1-4)GlcNAc
Procedure, shortened: as §1

Question: AgI/IIC123-GFP (Streptococcus mutans) was tested. Which “glycan array binding signal (z-score)” value [1] did it give?
Answer: -0.479

Question: What about the “glycan array binding signal (z-score)” value (Kdn(a2-3)Gal(b1-3)GlcNAc) of the same substance?
Answer: -0.106

Question: And the “glycan array binding signal (z-score)” value [2]?
Answer: -0.465

Question: What about the “glycan array binding signal (z-score)” value [3] of the same substance?
Answer: 0.368

Question: For Actinohivin (Actinomycete K97), which “glycan array binding signal (z-score)” value [2] is on record?
Answer: 3.74

Question: And the “glycan array binding signal (z-score)” value [4]?
Answer: 16.1

Question: What about the “glycan array binding signal (z-score)” value (Man(a1-2)Man(a1-3)Man) of the same substance?
Answer: 1.82

Question: And the “glycan array binding signal (z-score)” value [5]?
Answer: 3.83

Question: What about the “glycan array binding signal (z-score)” value [6] of the same substance?
Answer: 12.4

Question: What about the “glycan array binding signal (z-score)” value [3] of the same substance?
Answer: 1.78

Question: What about the “glycan array binding signal (z-score)” value [7] of the same substance?
Answer: 3.51

Question: What about the “glycan array binding signal (z-score)” value [8] of the same substance?
Answer: 6.4

Question: What about the “glycan array binding signal (z-score)” value [9] of the same substance?
Answer: 8.54

Question: For Wza (Escherichia coli), P0A930, which “glycan array binding signal (z-score)” value [10] is on record?
Answer: 3.12

Question: What about the “glycan array binding signal (z-score)” value [2] of the same substance?
Answer: 2.8

Question: What does the source list for Epa22?
Answer: glycan array binding signal (z-score) (GlcNAc(b1-3)Gal(b1-4)Glc): -0.695; glycan array binding signal (z-score) (GlcNAc(b1-3)GalNAc): -0.435

Question: With GspB (Streptococcus gordonii), Q939N5 as the substance, how does the “glycan array binding signal (z-score)” value [10] read?
Answer: -0.418

Question: And the “glycan array binding signal (z-score)” value (GlcNAc(b1-6)GalNAc)?
Answer: -0.73

Question: What does the source list for BambL (Burhholderia ambifaria), Q0B4G1?
Answer: glycan array binding signal (z-score) [11]: -0.313; glycan array binding signal (z-score) [12]: -0.314; glycan array binding signal (z-score) (Man(a1-2)Man(a1-3)Man): -0.316

Question: With “SiiE (Salmonella typhimurium), A0A0H3NVH0” as the substance, how does the “glycan array binding signal (z-score)” value (Kdn(a2-3)Gal(b1-4)GlcNAc) read?
Answer: 2.58

Question: And the “glycan array binding signal (z-score)” value [8]?
Answer: -0.297

Question: How did the “glycan array binding signal (z-score)” value [13] turn out when LcI (Legionella pneumophila) was run?
Answer: 4

Question: And the “glycan array binding signal (z-score)” value [3]?
Answer: -0.584

Question: What does the source list for “SpGH101 (Streptococcus pneumoniae), Q8DR60”?
Answer: glycan array binding signal (z-score) (GlcNAc(b1-4)GlcNAc): -0.14; glycan array binding signal (z-score) (Man(a1-2)Man(a1-3)Man): -0.182; glycan array binding signal (z-score) [5]: -0.2
